Source: PubChem (National Center for Advancing Translational Sciences (NCATS))
SARS PLP yeast = qHTS of Yeast-based Assay for SARS-CoV PLP; Potency, µM (top dose mostly 32.9 µM), inactives show at the highest dose activity, positive = growth rescue, actives largely listed as activators; S. cerevisiae expressing SARS-CoV PLpro, growth rescue; 0.19% of 330,000 active; calls by dose curve; further: 0% is about no effect; nearly all actives have a fitted effect of over 55% in size
Sm TGR block = qHTS Assay for the Inhibitors of Schistosoma Mansoni Peroxiredoxins. Schistosoma mansoni thioredoxin glutathione reductase (TGR), Q962Y6. purified TGR, DTNB reduction, TNB absorbance 405 nm. Potency, µM (doses to about 114 µM), without a hit: top-dose activity change, negative = inhibition, most hits filed as inhibitors. 3% of 360,000 active; further: on the % scale 0 is the no-effect control and ±100 the full control effect; nearly all actives have a fitted effect of over 60% in size
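TGR 20 nM + NADPH 100 uM (dispensed conc.), cpd preinc 15 min RT; start with NADPH (500 uM addition) then DTNB (15 mM addition). Kinetic TNB absorbance, 405 nm filter. Four-parameter Hill fit across titration.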
Pf growth 48h = Primary qHTS for delayed death inhibitors of the malarial parasite plastid, 48 hour incubation; P. falciparum luciferase growth in erythrocytes, 48 h; Potency, µM (series often up to 28.7 µM), without a hit: at the highest dose activity change, negative = inhibition, actives largely listed as inhibitors; 5.9% of 310,000 active; further: on the % scale 0 is the no-effect control and ±100 the full control effect
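Here the parasites carry a stable luciferase gene and grow inside erythrocytes in Albumax-based RPMI medium with compound for one erythrocytic cycle. Activity is scored as loss of luminescent signal.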
Pf growth 96h = Primary qHTS for delayed death inhibitors of the malarial parasite plastid, 96 hour incubation; AID 504834, 2011; P. falciparum luciferase reporter growth, 96 h; 6.9% of 320,000 active; Potency, µM (top dose mostly 28.7 µM), inactives show at the highest dose activity change, negative = inhibition, most hits filed as inhibitors; further: on the % scale 0 is the no-effect control and ±100 the full control effect
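P. falciparum expressing integrated firefly luciferase, in erythrocytes at 2% hematocrit, 0.05% parasitemia, incubated with compounds 96 h at 37 C, 5% CO2. Growth inhibition read as loss of luminescence; two-generation exposure targets delayed-death apicoplast inhibitors.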
An asterisk follows results filed as active; i = inactive; ? = inconclusive; · = no result given; [ ] = dose if it differs, or a comment. Sampled rows, rich in hits. Any-hit rate of the full collection: about 12%. Unless noted, the call rests on the fitted dose curve; in most records, active means well fitted curve in the direction sought with a large enough effect; inconclusive means small, poorly fitted or top-dose-only effect, or another doubt; inactive means no such curve, though single readings can be large; an effect the other way counts as inactive or inconclusive. Potency means the concentration at half of the fitted maximal effect.

SMILES	SARS PLP yeast	Sm TGR block	Pf growth 48h	Pf growth 96h
Cc1cc(C)cc(CN2CCC(Oc3ccc(C(=O)N4CCCC4)cc3)CC2)c1	-1%	5%	12µM*	-19%
CC1CCCC(C)N1CC(O)COC1CCC(C(C)(C)C)CC1 (stereo unspecified)	-5%	3%	10µM*	81%
Cc1ccc(C(=O)Nc2nc3c(s2)CCCC3)o1	-26%	-13%	126%	13µM*
O=C(CSc1nncc(=O)[nH]1)NC1CCCCC1	1%	-9%	11%	3.7µM*
Cn1c(OCc2ccco2)nc2c1c(=O)n(Cc1ccc(Cl)c(Cl)c1)c(=O)n2C	-14%	22µM*	-26%	-17%
COc1ccc(/C(O)=C2/C(=O)C(=O)N(CCN(C)C)C2c2ccc(OC)c(OC)c2)c(C)c1 (stereo unspecified)	4%	40µM*	-23%	19%
CCNS(=O)(=O)c1ccc(CCC(=O)NCc2ccc3c(c2)OCO3)cc1	1%	-24%	-18%	0.41µM*
O=C(Nc1cccc(Br)c1)c1cc(S(=O)(=O)N2CCCCC2)c[nH]1	·	6%	·	·
CN(C)c1ccc(C=C(c2nnnn2-c2ccccc2)c2nnnn2-c2ccccc2)cc1	-14%	7%	9.3µM*	i
O=c1[nH]c2ccccc2n1CCCN1CCN(C(c2ccccc2)c2ccccc2)CC1	4%	-11%	12µM*	12µM*
C/C(=N\O)C1(C)N(O)C(C)(C)C(c2ccc(F)cc2)=[N+]1[O-] (stereo unspecified)	1%	1%	·	22%
Cc1ccccc1OCC(O)CN1CCN(CC(O)COc2ccccc2C)C(C)C1 (stereo unspecified)	3%	1%	9.3µM*	?
COc1ccc(C2=NOC(Cn3nc(C(=O)NCc4cccs4)cc3-c3ccccc3)C2)cc1 (stereo unspecified)	-7%	-8%	?	?
CCOC(=O)c1nnn(-c2nonc2N)c1-c1cccc2ccccc12	3%	5%	3.3µM*	5.2µM*
CN(C)S(=O)(=O)c1cccc(NC(=O)COC(=O)c2ccc([N+](=O)[O-])o2)c1	?	32µM*	2%	6%
CCOC(=O)CSc1nc(Nc2ccc3c(c2)OCO3)c2ccccc2n1	-28%	5%	8.3µM*	8.3µM*
Cc1ccccc1-c1noc(CSc2nc3ccccc3[nH]2)n1	·	0%	·	·
COc1ccc(OC)c(C(c2nnnn2C2CCCC2)N2CCN(c3ccccc3F)CC2)c1 (stereo unspecified)	-13%	-12%	4.1µM*	?
CC(C)CN(CCCNC(=O)CN1C(=O)COc2ccc(S(=O)(=O)N3CCCC3)cc21)CC(C)C	-2%	14%	12µM*	?
Cc1ccccc1OCC(=O)OCC(=O)c1ccc[nH]1	0%	2%	-1%	9%
Cc1cccc(-n2c(/C=C/c3ccc([N+](=O)[O-])o3)nc3ccccc3c2=O)c1	-100%	?	?	70%
COC(=O)CCC(=O)OC1(C)C(=O)C=C2C=C(C3CC3)N(C(CO)CO)C=C2C1=O (stereo unspecified)	2%	-4%	46%	62%
CC(=O)c1c(C)[nH]c(C(=O)NNC(=O)c2ccc(Br)cc2)c1C	7%	·	·	·
CCOc1ccc(NC(=O)C(C)NC(=O)c2ccccc2Cl)cc1S(=O)(=O)N1CCCC1 (stereo unspecified)	-3%	0%	?	?
Cc1ccc(-c2noc(CSc3nnc(Cc4cccs4)n3-c3ccccc3)n2)cc1	-13%	5%	-11%	4.7µM*
SMILES	SARS PLP yeast	Sm TGR block	Pf growth 48h	Pf growth 96h
COc1ccc(NC(=O)CSc2nc(-c3ccc(OC)cc3)cc(=O)[nH]2)cc1	·	0%	·	·
CCS(=O)(=O)N1CCC(NC(=O)C(Cc2cccc(OC)c2OC)NC(C)=O)CC1 (stereo unspecified)	11%	-9%	?	?
N#C/C(=C\c1ccccc1)C(=O)NC1CC1	-4%	-5%	8%	16%
O=[N+]([O-])c1ccc(-c2csc(Nc3ccccc3)[n+]2Cc2ccccc2)cc1	-36%	-2%	5.2µM*	?
O=C(c1nn2c(C(F)(F)F)cc(-c3ccccc3)nc2c1Cl)N1CCOCC1	-4%	0%	?	-2%
Cn1c(C(=O)N2CCN(c3cccc(C(F)(F)F)c3)CC2)cc2sccc21	-3%	-2%	4%	9.3µM*
COc1ccc(C(C(=O)NCC2CCCO2)N(C(=O)Cn2nnc3ccccc32)c2ccccc2C(C)=O)cc1OC (stereo unspecified)	-5%	5%	?	?
Cc1cc(N/N=C/c2ccc(Cl)cc2Cl)nc(NCc2ccccc2)n1	-84%	-18%	0.33µM*	?
CC1N(C)c2cc(NC(=O)c3cccs3)c(P(=O)(Nc3ccc([N+](=O)[O-])cc3)N3CCOCC3)cc2C1(C)C (stereo unspecified)	3%	9%	13µM*	?
COc1ccccc1C(=O)COC(=O)c1cccc(S(=O)(=O)N2CCCC2)c1	23%	-4%	0%	0%
COc1ccc2[nH]c3c(c2c1)CCNC3C (stereo unspecified)	?	-25%	4%	9.3µM*
CCNc1nc(NC(C)C)nc(N(C#N)C(C)C(=O)N(C)C)n1 (stereo unspecified)	17%	-4%	?	?
CCn1c(O)c(/C=C/C=C/C=Nc2ccccc2)sc1=S	0%	·	0%	45%
CCn1cc(C(=O)NCc2ccccc2OC)c(=O)c2cc(S(=O)(=O)N3CCCCC3)ccc21	·	-15%	·	·
CCC(=O)Oc1c(Sc2ccc(Cl)cc2)c(C)nn1C(C)(C)C	·	-9%	·	·
COc1ccccc1CNC(=O)c1ccccc1N(C)S(C)(=O)=O	2%	2%	0%	·
CCCC1S/C(=N/N=C/c2ccc(OC)cc2)N(Cc2ccc(OC)cc2)C1=O (stereo unspecified)	-3%	9%	?	10µM*
CCn1nnc(NC(=O)c2ccc([N+](=O)[O-])o2)n1	-1%	?	20%[5.75 µM]	i
NS(=O)(=O)c1ccc2ccccc2c1	1%	-9%	-2%	26%
Cc1ccc(C(=O)/C=C/c2cn(CC(O)CN3CCOCC3)c3ccccc23)cc1 (stereo unspecified)	-1%	0%	?	12µM*
COc1cc(OC)cc(C(=O)Nc2cc3c(cc2N2CCOCC2)n(C)c(=O)n3C)c1	·	0%	·	·
COC(=O)c1ccc(CSc2nc3ccccc3c(=O)n2C)o1	0%	45µM*	-5%	-10%
CCC(C(=O)NCc1ccco1)N(C(=O)CNS(=O)(=O)c1ccc(C)cc1)c1ccccc1F (stereo unspecified)	0%	-6%	?	-6%
Cc1[nH]c(C)c(S(=O)(=O)Nc2ccc(OC(F)(F)F)cc2)c1C(=O)N1CCCCC1	-3%	-13%	7%	4%
O=C(CCc1ccccc1)c1ccc2c(c1)OCCCO2	-15%	-7%	?	·
Cn1cccc1Cc1nnc(SCC(=O)N2CCCc3ccccc32)n1-c1ccc(F)cc1	-3%	-26%	?	8.3µM*
O=C(Nc1ccc(N2CCN(C(=O)c3ccccc3)CC2)c(Cl)c1)c1ccco1	-8%	?	8.3µM*	-22%
COc1cccc2cc(C(=O)CS(=O)(=O)c3ccc(C)cc3)c(=O)oc12	-1%	?	4%	4.7µM*
CCCn1c(=O)c2c(nc3n2CCCN3Cc2ccccc2)n(C)c1=O	-3%	15%	?	13µM*
